PubChem BioAssay AID2314 (National Center for Advancing Translational Sciences (NCATS), 2010)
In all, about 300,000 compounds went through this assay and about 37,000 (12%) were called active. Many of the other results were omitted from the sample, so actives are more common in it than they were. Unmarked numbers belong to inactive results. Cut-off read from the data, not from the text of the source: active = max response mostly above about 13% (no sharp cut-off); inactive = mostly below about 14%.

Test: Cycloheximide Counterscreen for Small Molecule Inhibitors of Shiga Toxin; note: read at 38.3 µM for the half of the compounds with a filed dose; 0% is about no effect
Details: cell reporter, cycloheximide protein synthesis inhibition counterscreen; stronger effect = higher value
Work on `CCn1cc(C(=O)NCC(=O)NC(C)(C)CO)c(=O)c2cc3c(cc21)OCO3` yielded a max response of 1.3%. With `COc1ccc(C(=O)N/N=c2\oc3ccccc3cc2C(N)=O)cc1` the max response was 45%. `O=C(NCc1cn2ccsc2n1)Nc1cccc(Cl)c1` showed a max response of -2.26%. For `Cc1cc(C)cc(N(CC(=O)NCCSCc2ccco2)S(C)(=O)=O)c1`, the max response was -3.57%. `Fc1ccc2c(c1)C(c1cccnc1)=NNC(c1cccs1)=N2` showed a max response of 14.7%. `Cc1cc(C)nc(N/N=C/c2ccncc2)n1` showed a max response of 0.636%. For `Cc1ccc(NC(=O)c2oc3ccccc3c2C)c([N+](=O)[O-])c1`, the max response was 29.7% (active). Work on `CS(=O)(=O)c1ccc2nc(NC(=O)C3C4C=CC(C4)C3C(=O)O)sc2c1` (stereo not given) yielded a max response of 2.94%. `Cc1cc(NS(=O)(=O)c2ccc(NC(=S)NC(=O)c3ccc(F)cc3Cl)cc2)no1` gave a max response of -1.71%. For `Cc1cccn2c(=O)c3cc(C(=O)NCCN4CCOCC4)c(=N)n(Cc4cccnc4)c3nc12`, the max response was -3.88%. For `CN1CCN(/N=C/c2ccc(-c3ccc([N+](=O)[O-])cc3)o2)CC1`, the max response was 31.4% (active). For `Cc1nn(CC(=O)NCCc2ccccc2)c(=O)c2cc3occc3n12`, the max response was -3.95%. For `Cc1cccc(-n2c(C)cc(/C=N\NC(=O)c3cccs3)c2C)c1`, the max response was 56.1% (active). For `COc1ccc(C2CC(c3ccc([N+](=O)[O-])cc3)=NN2C(C)=O)cc1` (stereo not given), the max response was 24.5% (active). For `Cc1ccc(-c2csc(-c3c[nH]c4ccccc34)n2)cc1`, the max response was 52.5% (active). `Cc1ccc(Cn2cc(C(=O)NN)c(=O)c3ccc(F)cc32)cc1` showed a max response of -3.85%. `CCCNC(=O)N1CCC(c2ccc3c(c2)OCO3)CC1` showed a max response of -1.8%. `Brc1ccc(Nc2c3c(nc4ncnn24)CCC3)cc1` gave a max response of -7.39%. `Cc1ccc(N(CC(=O)Nc2cc(C)cc(C)c2)S(=O)(=O)c2cccc3nonc23)cc1` showed a max response of -2.6%. Work on `CCC(=O)c1ccc(N2CCN(C(=O)c3cc([N+](=O)[O-])ccc3F)CC2)c(F)c1` yielded a max response of -0.539%. `CN1CCN(c2ccc([N+](=O)[O-])c(Sc3nc4ccccc4[nH]3)c2)CC1` showed a max response of -2.61%. `CC(=O)c1nc2ccccc2n1Cc1ccccc1` showed a max response of -1.93%. With `CC(C)Cc1cc(C(=O)NCCc2ccccc2)no1` the max response was 53.1% (active). In the case of `Cc1cccc(C(=O)N2CCc3c([nH]c4ccccc34)C2CC(C)C)n1` (stereo not given), the max response was 26.8% (active). `COc1ccc(CCNC(=O)CN2C(=O)COc3ccc(S(=O)(=O)N4CCCC4)cc32)cc1OC` showed a max response of -2.34%. `Cc1ccc(C(=O)Nc2c(C#N)c(C)c(C)n2Cc2ccccc2)cc1` gave a max response of -2.66%. For `CC(C)C(=O)Nc1ccc2c(c1)oc1ccccc12`, the max response was 67% (active). `Cc1c(Cl)cccc1NC(=O)Nc1ccc(C(=O)N2CCCC2)cc1` gave a max response of -1.9%. Work on `O=C(Nc1ccc(F)cc1F)N1CCCN(CCOc2ccccc2)CC1` yielded a max response of -1.88%. For `CCc1ccc(/C=C2\SC(N3CCOCC3)=NC2=O)cc1`, the max response was 17.2%. `CCc1cc2c(=O)c(-c3ccc(F)cc3)c(C(F)(F)F)oc2cc1OCC(=O)O` showed a max response of -0.895%. Compound `Cc1cccc(NC(=O)/C(=C\c2ccco2)NC(=O)c2ccccc2)c1` has a max response of 11.3%. Work on `S=c1[nH]nc(NCCc2ccccc2)s1` yielded a max response of -2.47%. In the case of `O=C(/C=C/c1ccc([N+](=O)[O-])o1)NNC(=O)c1ccc(F)cc1`, the max response was 71.2% (active). For `Cc1ccc(C(=O)Nc2ccc(C)c(S(=O)(=O)N(C)C)c2)s1`, the max response was 73.5% (active).
